This note sets out measurements from PubChem BioAssay (NCATS).

Test [1] concerns the target Catechol O-methyltransferase (Homo sapiens) (UniProt P21964). Put plainly: Confirmatory Screen for Target Class Profiling of Small Molecule Inhibitors of Methyltransferases (AID 1745852; calls by dose curve; note: potency is the fitted concentration of half-maximal effect; for activity change, negative = inhibition: % is set by controls: 0 for no effect and ±100 for the full control effect). The conditions noted are these: MTase-Glo luminescence, SAH detection, recombinant enzyme; measured here: COMT max response; stronger effect = lower value.
Test [2] addresses Guanidinoacetate N-methyltransferase (Homo sapiens) (UniProt Q14353). The description is as above. The settings on record: MTase-Glo luminescence, SAH detection, recombinant enzyme; activity change, negative = inhibition: at 57.3 µM (top of the series) unless noted.
Test [3] has as its target Nicotinamide N-methyltransferase (Homo sapiens) (UniProt P40261). The description is as above. The conditions noted are these: MTase-Glo luminescence, SAH detection, recombinant enzyme; measured here: NNMT max response; stronger effect = lower value.
The target in test [4] is Phenylethanolamine N-methyltransferase (Homo sapiens) (UniProt P11086). Described as above. The settings on record: MTase-Glo luminescence, SAH detection, recombinant enzyme; measured here: PNMT max response; stronger effect = lower value.
Chain of Phenylethanolamine N-methyltransferase (Homo sapiens) (P11086 whole entry, looked up): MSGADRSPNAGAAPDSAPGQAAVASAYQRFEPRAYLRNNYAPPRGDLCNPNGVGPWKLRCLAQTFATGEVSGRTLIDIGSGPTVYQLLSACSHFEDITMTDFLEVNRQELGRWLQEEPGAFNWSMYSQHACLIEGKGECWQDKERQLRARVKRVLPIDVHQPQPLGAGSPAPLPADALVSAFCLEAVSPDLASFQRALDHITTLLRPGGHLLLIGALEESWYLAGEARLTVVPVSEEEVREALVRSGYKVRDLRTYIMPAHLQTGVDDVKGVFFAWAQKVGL
For test [5], the target named is Glutathione peroxidase 1 (Homo sapiens) (UniProt P07203). Nature of the test: Primary qHTS Assay for Inhibitors of Recombinant Selenoprotein Glutathione Peroxidase 1 (GPX1) (AID 1845191). Note: nearly all actives have a fitted effect of over 65% in size. The conditions noted are these: recombinant GPX1, GR-coupled NADPH fluorescence, 15 min; series mostly up to 48.8 µM. The method in brief: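 10 nM GPX1 + cpd, 30 min RT; start w/ 1 mM GSH, 0.5 mM cumene hydroperoxide, 0.5 mM NADPH, 100 nM GR, 0.01% BSA; buffer 50 mM Tris-HCl pH 7.5, 2 mM EDTA, 150 mM NaCl; Fl 340/450, 0 & 15 min.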
Chain of Glutathione peroxidase 1 (Homo sapiens) (P07203 whole entry, looked up): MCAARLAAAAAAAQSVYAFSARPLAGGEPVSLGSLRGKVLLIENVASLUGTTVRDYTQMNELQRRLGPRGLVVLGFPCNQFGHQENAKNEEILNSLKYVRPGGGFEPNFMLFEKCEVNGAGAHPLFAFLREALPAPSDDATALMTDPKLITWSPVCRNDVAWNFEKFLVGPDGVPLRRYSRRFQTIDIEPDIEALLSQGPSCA

Test [6] deals with Phospholipid hydroperoxide glutathione peroxidase GPX4 (Homo sapiens) (UniProt P36969). Put plainly: Primary qHTS Assay for Inhibitors of Recombinant Selenoprotein Glutathione Peroxidase 4 (GPX4) (AID 1845192). For activity change, negative = inhibition: % is set by controls: 0 for no effect and ±100 for the full control effect. Note: nearly all actives have a fitted effect of over 65% in size. Note: potency is the fitted concentration of half-maximal effect. The conditions noted are these: recombinant GPX4, GR-coupled NADPH fluorescence, 15 min; series mostly up to 50 µM. The method in brief: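 NADPH consumption, followed by fluorescence at 340/450 nm between 0 and 15 min, reports GPX4 activity via coupled glutathione reductase (100 nM). Enzyme 200 nM was pre-exposed to compound 30 min; 0.5 mM cumene hydroperoxide and 1 mM GSH served as substrates.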
Chain of Phospholipid hydroperoxide glutathione peroxidase GPX4 (Homo sapiens) (P36969 whole entry, looked up): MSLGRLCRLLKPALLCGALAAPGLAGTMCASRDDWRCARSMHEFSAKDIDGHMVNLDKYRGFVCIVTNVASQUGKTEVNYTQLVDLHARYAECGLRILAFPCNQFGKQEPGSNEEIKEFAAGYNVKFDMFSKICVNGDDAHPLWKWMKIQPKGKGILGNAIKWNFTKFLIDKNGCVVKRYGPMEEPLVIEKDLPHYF
For orientation: qHTS replaces the single test concentration by a dilution series.

In test [7] the target is Luciferin 4-monooxygenase (Photinus pyralis) (UniProt P08659). Nature of the test: Primary firefly luciferase (FLuc) qHTS assay for identification of artifact compounds. (AID 1845220).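 For activity change, negative = inhibition: plate controls were DMSO vehicle for no effect and no enzyme for full effect.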 Note: nearly all actives have a fitted effect of over 60% in size. The settings on record: purified firefly luciferase, luminescence, 5 min; series mostly up to 54.1 µM. The method in brief: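 Cell-free, 1536-well qHTS. Buffer pH 7.6 with 0.01% Tween-20 and 0.05% BSA; 10 uM D-luciferin, 10 uM ATP; 10 nM P. pyralis luciferase; luminescence after 5 min.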

For test [8], the system named is Nanoluciferase (engineered Oplophorus gracilirostris luciferase). Put plainly: Primary Nanoluciferase (NLuc) qHTS assay for identification of artifact compounds. (AID 1845222).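 Note: 0% = DMSO and -100% = no enzyme.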 The settings on record: NLuc-conditioned medium, Nano-Glo luminescence, 5 min; series mostly up to 54.1 µM. Summed up: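 Compounds are pinned into diluted (1:55) conditioned medium of NLuc-expressing S16 cells and held 15 min at room temperature protected from light. Nano-Glo substrate follows, and luminescence is read 5 min later.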

A short description of test [9]: Primary redox qHTS assay for identification of artifact compounds. (AID 1845223). The settings on record: Amplex Red/HRP redox cycling with DTT, fluorescence; series mostly up to 53.8 µM. Summed up: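 Amplex Red (25 uM) and HRP (250 mU/mL) in HBSS, with compounds for 15 min, then 250 uM DTT for 30 min, room temperature, dark. Fluorescence 525/598 nm read; normalized to DMSO and 10 uM DA3003; Hill fit.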

The nature of test [10]: Quantitative High-Throughput drug screen in 47 multiple myeloma cell lines against the NCATS MIPE library collection: FR4_PLB cell viability assay (AID 1918924; note: nearly all actives have a fitted effect of over 35% in size; note: potency is the fitted concentration of half-maximal effect). The settings on record: FR4_PLB myeloma cells viability, CellTiter-Glo ATP, 48 h; series mostly up to 45.8 µM. The method in brief: (§1)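 Primary qHTS used for cherry-picking: cells at 500/well, library compounds for 48 h (37C, 5% CO2), luminescent ATP assay.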
In general terms: Cellular ATP, detected with luciferase, serves as a proxy for viable cell number.

The nature of test [11]: Quantitative High-Throughput drug screen in 47 multiple myeloma cell lines against the NCATS MIPE library collection: Delta47_JCRB cell viability assay (AID 1918925; note: potency is the fitted concentration of half-maximal effect; nearly all actives have a fitted effect of over 45% in size). The conditions noted are these: Delta47 myeloma viability, CellTiter-Glo ATP, 48 h; series mostly up to 45.8 µM. The method in brief: (§2)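 CellTiter-Glo luminescence (ATP) after 48 h compound exposure, 37C/5% CO2; 500 cells/well; MIPE 4.0 approved/investigational drugs pinned in; DMSO = 100%, media only = 0% viability.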

A short description of test [12]: Quantitative High-Throughput drug screen in 47 multiple myeloma cell lines against the NCATS MIPE library collection: EJM_DSMZ cell viability assay (AID 1918926; note: potency is the fitted concentration of half-maximal effect; nearly all actives have a fitted effect of over 30% in size). The conditions noted are these: EJM myeloma cell viability, CellTiter-Glo ATP, 48 h; series mostly up to 45.8 µM. The method in brief:
as §2

A short description of test [13]: Quantitative High-Throughput drug screen in 47 multiple myeloma cell lines against the NCATS MIPE library collection: AMO1_DSMZ cell viability assay (AID 1918927; note: potency is the fitted concentration of half-maximal effect; nearly all actives have a fitted effect of over 30% in size). The conditions noted are these: AMO1 myeloma cells viability, CellTiter-Glo ATP luminescence, 48 h; series mostly up to 45.8 µM. Summed up: as §2
Test [14] is described as follows: Quantitative High-Throughput drug screen in 47 multiple myeloma cell lines against the NCATS MIPE library collection: ARP1_JJKsccF8 cell viability assay (AID 1918928; note: potency is the fitted concentration of half-maximal effect; nearly all actives have a fitted effect of over 40% in size). The settings on record: ARP1 myeloma cells viability, CellTiter-Glo ATP, 48 h; series mostly up to 45.8 µM. The method in brief:
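Myeloma cells at 500 per well in 1536-well format treated with MIPE 4.0 library by pin transfer for 48 h at 37C, 5% CO2. Viability from ATP luminescence (CellTiter-Glo), normalized to DMSO (100%) and media-only (0%) wells.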

A short description of test [15]: Quantitative High-Throughput drug screen in 47 multiple myeloma cell lines against the NCATS MIPE library collection: ARD_JJKsccE7 cell viability assay (AID 1918929; note: potency is the fitted concentration of half-maximal effect). The conditions noted are these: ARD myeloma cell line viability, CellTiter-Glo, 48 h; series mostly up to 45.8 µM. The method in brief:
as §2

The nature of test [16]: Primary fluorescence-based thiol-reactive (MSTI) qHTS assay for identification of artifact compounds. (AID 1845221).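 Note: thiol-reactive compounds lower the probe fluorescence signal; nearly all actives have a fitted effect of over 65% in size.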 The settings on record: MSTI thiol-reactivity probe, 1 h; series mostly up to 53.8 µM. The method in brief:
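MSTI probe at 4 uM final in 2% DMSO/PBS pH 7.4; compounds, 1 h at room temperature in dark. Fluorescence Ex/Em 525/598 nm, normalised to Acetyl-MSTI and MSTI, fitted to 4-parameter Hill.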

Test [17] in a line: Quantitative High-Throughput drug screen in 47 multiple myeloma cell lines against the NCATS MIPE library collection: Karpas620_DSMZ cell viability assay (AID 1918959). Note: potency is the fitted concentration of half-maximal effect; nearly all actives have a fitted effect of over 30% in size. The conditions noted are these: Karpas620 myeloma viability, CellTiter-Glo ATP luminescence, 48 h; series mostly up to 45.8 µM. The method in brief: as §1

Where “and” joins values, the source holds several entries; their conditions need not be identical. Equal entries are not always repeated. Records with an inconclusive call do not appear. Calls of active or inactive are those of the source. Unless noted, calls come from the whole dose curve; as a rule, active = well fitted curve in the direction sought with a large enough effect; inconclusive = small, poorly fitted or top-dose-only effect, or another doubt; inactive = no such curve, though single readings can be large; an effect the other way counts as inactive or inconclusive.

Chain of Nicotinamide N-methyltransferase (Homo sapiens) (P40261 whole entry, looked up): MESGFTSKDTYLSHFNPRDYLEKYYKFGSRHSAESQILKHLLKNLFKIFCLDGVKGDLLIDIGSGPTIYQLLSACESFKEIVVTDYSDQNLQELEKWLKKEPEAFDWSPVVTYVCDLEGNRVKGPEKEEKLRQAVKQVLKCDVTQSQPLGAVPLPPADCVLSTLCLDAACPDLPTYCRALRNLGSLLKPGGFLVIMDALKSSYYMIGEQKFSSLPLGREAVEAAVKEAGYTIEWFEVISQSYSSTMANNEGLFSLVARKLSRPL
Chain of Catechol O-methyltransferase (Homo sapiens) (P21964 whole entry, looked up): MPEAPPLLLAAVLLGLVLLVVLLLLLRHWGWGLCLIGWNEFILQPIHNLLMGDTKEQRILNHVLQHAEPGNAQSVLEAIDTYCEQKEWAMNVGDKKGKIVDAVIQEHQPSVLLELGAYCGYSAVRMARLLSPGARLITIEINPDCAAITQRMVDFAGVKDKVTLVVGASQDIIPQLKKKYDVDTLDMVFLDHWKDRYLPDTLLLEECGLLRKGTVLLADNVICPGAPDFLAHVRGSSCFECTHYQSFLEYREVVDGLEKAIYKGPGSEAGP

Regarding `C=CCn1c(=O)c2cnc(Nc3ccc(N4CCN(C)CC4)cc3)nc2n1-c1cccc(C(C)(C)O)n1`, the figures for the activity in test [1], in test [3] and in [4] were -20.7%, -8.48% and -20.6%, respectively. In addition, the activity change, negative = inhibition in test [2] is -6.72%. Further, the Potency result in test [5], in test [6], in test [7], in test [8] and in test [9] was “inactive” throughout. For the same compound, the Potency in test [10] was 132 nM (active); in test [11] it was 418 nM (active); in test [12], 1.48 µM (active); in test [13], 590 nM (active); in [14], 1.18 µM (active); in [15], 264 nM (active).

Take `Cc1c(CN2CCN(S(C)(=O)=O)CC2)sc2c(N3CCOCC3)nc(-c3cnc(N)nc3)nc12`: the activity was -10.4% in test [1], -17.8% in [3] and -14.7% in test [4]. Further, the activity change, negative = inhibition in test [2] was -5.48%. Besides, the Potency entry in test [5], in test [6], in [7], in test [16] and in test [9] was “inactive” each time. The Potency in [10] was 105 nM (active); in test [11], 10.5 nM (active); in test [12], 0.105 µM (active); in [13], 93.5 nM (active); in test [14], 0.0083 µM (active); in test [17], 66.2 nM (active).

As to `Cc1c(C)n(Cc2ccc(-c3ccccc3C(=O)O)cc2)c2ccc(C(=O)N[C@@H](C)c3ccc([N+](=O)[O-])cc3)cc12`, the activity in test [1] was -7.34%; in [3], -14.9%; in test [4], -11.9%. The activity change, negative = inhibition in test [2] is -10.2%. In addition, the Potency result in [5], in [7], in [16], in test [8], in [9] and in [10] was “inactive” throughout. Further, the Potency is 9.04 µM (active) in test [6], 23500 nM (active) in test [11], 118 nM (active) in test [13] and 93.5 nM (active) in test [17].

On to `O=C(O)c1ccc2c(c1)nc(Nc1cccc(Cl)c1)c1ccncc12`, for which the activity in test [1] is -68.6%; in test [3], -53.1%; in test [4], -66.6%. In addition, the Potency in test [2] is 27.1 µM (active); in [10] it was 5260 nM (active); in test [11] it was 4180 nM (active); in test [12], 9.35 µM (active); in [13], 5900 nM (active); in test [14] it was 9.35 µM (active). For the same compound, the Potency in test [15] was 8330 nM (active); in test [17] it was 4180 nM (active). For the same compound, the Potency result in test [5], in test [6], in test [7] and in [9] was “inactive” throughout.

With `CC(C)c1cc(-c2n[nH]c(=O)n2-c2ccc3c(ccn3C)c2)c(O)cc1O`, the values for the activity in test [1], in test [3] and in [4] were -27.7%, -33.4% and -21.8%, respectively. The Potency in test [2] is 30.4 µM (active); in test [11] it was 33.2 nM (active); in [13], 29.6 nM (active); in test [14] it was 0.0296 µM (active); in [15] it was 16.6 nM (active); in [17], 29.6 nM (active). The Potency result in test [5], in [6], in test [7], in test [16], in test [8] and in test [9] was “inactive” each time.

For `CCS(=O)(=O)c1cccc(-c2cc(C(=O)NC3CCN(C)CC3)c(C)c3[nH]c4ncc(C)cc4c23)c1`, the activity was -16.8% and -13.7% in test [1]; -55.9% and -55.5% in test [3]; -15.8% and -17.5% in [4]. Also, the Potency in [2] was 18.8 µM (active); in test [10], 2350 nM (active); in test [11], 662 nM (active); in [12], 2.64 µM (active); in test [13] it was 9350 nM (active); in test [14], 2.09 µM (active). In addition, the results for the Potency in test [15] and in test [17] were 3320 nM (active) and 1660 nM (active), respectively. Moreover, the activity change, negative = inhibition in test [2] was -3.37%. Further, the Potency result in [5], in [6], in test [7], in test [16], in test [8] and in test [9] was “inactive” throughout.
